Laboratory results reported in PubChem BioAssay AID1159580 (chemical genetic matrix, 2015).
The whole screen tested about 5,500 compounds, of which about 2,000 (36%) were called active. Roughly 18% stayed inconclusive and do not appear here. No stated cut-off is given here; in the data, active means normalized growth mostly below about 0.91 (no sharp cut-off); inconclusive means no clear call, values can overlap the other calls; inactive means mostly above about 0.92. This is one part of the list.

Assay: chemical genetic growth profiling, strain panel (AID 1159580);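 further: tested at 20 µM; growth read once vehicle control cultures reached saturation at 30 °C; 1 = growth at the plate median or of vehicle wells; lower values mean less growth of the strain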
Settings: growth OD

Measured: normalized growth

Cn1cnc([N+](=O)[O-])c1Sc1ncnc2nc[nH]c12
inactive: S. cerevisiae deletion strains, locus YKL009W, strain mrt4, hits give low values 0.983 | S. cerevisiae deletion strains, locus YKL068W, hits give low values 0.997 | S. cerevisiae deletion strains, locus YKL085W, strain MDH1 (second series), hits give low values 1 | S. cerevisiae deletion strains, locus YKL085W, strain MDH1, hits give low values 1 | S. cerevisiae deletion strains, locus YKL160W, strain elf1, hits give low values 1.04 | S. cerevisiae deletion strains, locus YKL190W, strain CNB1, hits give low values 1.01 | S. cerevisiae deletion strains, locus YKR001C, strain vps1, hits give low values 0.988 | S. cerevisiae deletion strains, locus YKR026C, strain gcn3, hits give low values 1.01 | S. cerevisiae deletion strains, locus YKR091W, strain srl3, hits give low values 1.01 | S. cerevisiae deletion strains, locus YLL001W, strain dnm1, hits give low values 1.02 | S. cerevisiae deletion strains, locus YLL026W, hits give low values 1.03 | S. cerevisiae deletion strains, locus YLL041C, strain sdh2, hits give low values 1.02 | S. cerevisiae deletion strains, locus YLR027C, strain aat2, hits give low values 1.02 | S. cerevisiae deletion strains, locus YLR039C, strain RIC1, hits give low values 1.09 | S. cerevisiae deletion strains, locus YLR058C, strain SHM2, hits give low values 1.01 | S. cerevisiae deletion strains, locus YLR102C, strain apc9, hits give low values 0.993 | S. cerevisiae deletion strains, locus YLR113W, strain HOG1, hits give low values 1.03 | S. cerevisiae deletion strains, locus YLR221C, strain rsa3, hits give low values 1.01 | S. cerevisiae deletion strains, locus YLR258W, strain gsy2, hits give low values 1.02 | S. cerevisiae deletion strains, locus YLR262C, strain YPT6 (second series), hits give low values 0.996 | S. cerevisiae deletion strains, locus YLR262C, strain YPT6, hits give low values 1.1 | S. cerevisiae deletion strains, locus YLR268W, strain sec22, hits give low values 0.981 | S. cerevisiae deletion strains, locus YLR320W, strain mms22, hits give low values 1.01 | S. cerevisiae deletion strains, locus YLR330W, strain CHS5, hits give low values 1.01 | S. cerevisiae deletion strains, locus YLR342W, strain FKS1 (second series), hits give low values 1.01 | S. cerevisiae deletion strains, locus YLR342W, strain FKS1, hits give low values 1.02 | S. cerevisiae deletion strains, locus YLR357W, strain rsc2, hits give low values 1 | S. cerevisiae deletion strains, locus YLR370C, strain arc18, hits give low values 1.03 | S. cerevisiae deletion strains, locus YLR371W, strain rom2, hits give low values 0.984 | S. cerevisiae deletion strains, locus YLR384C, strain iki3, hits give low values 1.03 | S. cerevisiae deletion strains, locus YLR418C, strain cdc73, hits give low values 1 | S. cerevisiae deletion strains, locus YML016C, strain PPZ1, hits give low values 1.02 | S. cerevisiae deletion strains, locus YML032C, strain rad52, hits give low values 0.989 | S. cerevisiae deletion strains, locus YML120C, strain ndi1, hits give low values 0.999 | S. cerevisiae deletion strains, locus YML124C, strain tub3, hits give low values 0.994 | S. cerevisiae deletion strains, locus YMR058W, strain fet3, hits give low values 1.01 | S. cerevisiae deletion strains, locus YMR078C, strain ctf18, hits give low values 0.985 | S. cerevisiae deletion strains, locus YMR125W, strain sto1, hits give low values 1.01 | S. cerevisiae deletion strains, locus YMR129W, hits give low values 1.01 | S. cerevisiae deletion strains, locus YMR205C, strain PFK2, hits give low values 1.02 | S. cerevisiae deletion strains, locus YMR223W, strain ubp8, hits give low values 0.994 | S. cerevisiae deletion strains, locus YMR231W, strain pep5, hits give low values 1.02 | S. cerevisiae deletion strains, locus YMR263W, strain SAP30, hits give low values 0.999 | S. cerevisiae deletion strains, locus YMR307W, strain GAS1, hits give low values 1.11 | S. cerevisiae deletion strains, locus YNL067W, strain RPL9B, hits give low values 0.99 | S. cerevisiae deletion strains, locus YNL071W, strain lat1, hits give low values 1.03 | S. cerevisiae deletion strains, locus YNL153C, strain GIM3, hits give low values 0.995 | S. cerevisiae deletion strains, locus YNL175C, strain NOP13, hits give low values 1.01 | S. cerevisiae deletion strains, locus YNL183C, strain NPR1, hits give low values 1 | S. cerevisiae deletion strains, locus YNL197C, strain WHI3, hits give low values 1 | S. cerevisiae deletion strains, locus YNL209W, strain ssb2, hits give low values 1.04 | S. cerevisiae deletion strains, locus YNL224C, strain SQS1, hits give low values 0.966 | S. cerevisiae deletion strains, locus YNL233W, strain BNI4, hits give low values 1 | S. cerevisiae deletion strains, locus YNL248C, strain rpa49, hits give low values 1.06 | S. cerevisiae deletion strains, locus YNL250W, strain rad50, hits give low values 0.99 | S. cerevisiae deletion strains, locus YNL271C, strain bni1, hits give low values 0.993 | S. cerevisiae deletion strains, locus YNL298W, strain CLA4, hits give low values 0.995 | S. cerevisiae deletion strains, locus YNL307C, strain MCK1, hits give low values 0.981 | S. cerevisiae deletion strains, locus YNL322C, strain KRE1 (second series), hits give low values 1.02 | S. cerevisiae deletion strains, locus YNL322C, strain KRE1, hits give low values 1.01 | S. cerevisiae deletion strains, locus YNR049C, strain mso1, hits give low values 1.01 | S. cerevisiae deletion strains, locus YNR052C, strain pop2, hits give low values 0.99 | S. cerevisiae deletion strains, locus YOL006C, strain TOP1, hits give low values 1 | S. cerevisiae deletion strains, locus YOL012C, strain htz1 1.34 | S. cerevisiae deletion strains, locus YOL147C, strain pex11, hits give low values 0.988 | S. cerevisiae deletion strains, locus YOR001W, strain rrp6, hits give low values 1.01 | S. cerevisiae deletion strains, locus YOR061W, strain CKA2, hits give low values 1.02 | S. cerevisiae deletion strains, locus YOR069W, strain VPS5, hits give low values 1.01 | S. cerevisiae deletion strains, locus YOR070C, strain gyp1, hits give low values 1.03 | S. cerevisiae deletion strains, locus YOR080W, strain dia2, hits give low values 1.02 | S. cerevisiae deletion strains, locus YOR083W, strain WHI5 (second series), hits give low values 1.02 | S. cerevisiae deletion strains, locus YOR083W, strain WHI5, hits give low values 0.98 | S. cerevisiae deletion strains, locus YOR106W, strain vam3, hits give low values 1.04 | S. cerevisiae deletion strains, locus YOR136W, strain idh2, hits give low values 0.979 | S. cerevisiae deletion strains, locus YOR144C, strain elg1, hits give low values 0.987 | S. cerevisiae deletion strains, locus YOR184W, strain ser1, hits give low values 0.981 | S. cerevisiae deletion strains, locus YOR231W, strain MKK1, hits give low values 1.06 | S. cerevisiae deletion strains, locus YOR265W, strain rbl2, hits give low values 1.02 | S. cerevisiae deletion strains, locus YOR270C, strain vph1, hits give low values 1.05 | S. cerevisiae deletion strains, locus YOR290C, strain snf2, hits give low values 1.04 | S. cerevisiae deletion strains, locus YOR316C, strain cot1, hits give low values 0.996 | S. cerevisiae deletion strains, locus YPL051W, strain arl3, hits give low values 1.04 | S. cerevisiae deletion strains, locus YPL078C, strain atp4, hits give low values 1.03 | S. cerevisiae deletion strains, locus YPL106C, strain sse1, hits give low values 1.03 | S. cerevisiae deletion strains, locus YPL240C, strain hsp82, hits give low values 1.05 | S. cerevisiae deletion strains, locus YPL241C, strain CIN2, hits give low values 1 | S. cerevisiae deletion strains, locus YPL256C, strain CLN2, hits give low values 1.05 | S. cerevisiae deletion strains, locus YPR119W, strain clb2, hits give low values 0.991 | S. cerevisiae deletion strains, locus YPR141C, strain kar3, hits give low values 0.99 | S. cerevisiae deletion strains, locus YPR163C, strain tif3, hits give low values 0.981 | S. cerevisiae deletion strains, locus YPR167C, strain met16, hits give low values 0.989 | S. cerevisiae deletion strains, strain wtn01, hits give low values 0.988 | S. cerevisiae strains, strain wild type, hits give low values 1.01
